Screens from PubChem BioAssay.
Pf Dd2 growth = P. falciparum Dd2 growth inhibitors, primary screen, SYBR Green fluorescence, single dose replicates | 72 h; stronger effect = lower value | activity change, % at 10 µM | AID 1159554, 2015 | hit rate 2.3% among 94,000; in the data active means activity change below about -80%
C diff HTS = C. difficile growth inhibitors, primary screen, HTS. growth activity, negative = inhibition, % at 16 µg/mL (by protocol). AID 1259249, 2017. hit rate 0.25% among 86,000. Clostridium difficile clinical isolate growth, OD600, 24 h; stronger effect = lower value;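 active means mean growth activity at or below -80% and every replicate also at or below -80%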
A number is an active result; – = inactive; ? = inconclusive; · = no result shown; ! = not active in a repeat. An excerpt weighted towards active compounds, which were near 2.4% of everything screened.

SMILES | Pf Dd2 growth | C diff HTS
N#C[C@H]1[C@H](c2ccc(C#Cc3ccccc3F)cc2)[C@@H](CO)N1C(=O)C1CCCCC1 | – | –
C[C@@H]1CCCCO[C@H](CN(C)Cc2ccc3c(c2)OCO3)[C@@H](C)CN([C@@H](C)CO)C(=O)c2cc(NC(=O)Nc3cccc4ccccc34)ccc2O1 | -88 | ·
C[C@@H]1CN([C@H](C)CO)C(=O)Cc2cc(NS(=O)(=O)c3ccc(Cl)cc3)ccc2O[C@@H]1CN(C)Cc1ccc(-c2ccccc2)cc1 | – | ·
COc1ccc(CN(C)C[C@H]2OCCCC[C@H](C)Oc3ccc(NC(=O)Nc4cccc5ccccc45)cc3C(=O)N([C@@H](C)CO)C[C@H]2C)cc1 | ? | –
COc1ccc2c3c(n(C)c2c1)[C@H](CO)N(C(=O)Nc1ccc(F)cc1)CC31CN(C(=O)NC(C)C)C1 | – | ·
C[C@H](CO)N1C[C@H](C)[C@@H](CN(C)Cc2ccc(C(=O)O)cc2)Oc2c(NC(=O)Nc3ccccc3)cccc2C1=O | – | –
Cc1ccc(S(=O)(=O)N(C)C[C@@H]2OCCCC[C@@H](C)Oc3ccc(NC(=O)Nc4ccc(C(F)(F)F)cc4)cc3C(=O)N([C@H](C)CO)C[C@@H]2C)cc1 | -82 | –
C[C@@H]1CCCCO[C@@H](CN(C)Cc2ccc(C(=O)Nc3ccccc3N)cc2)[C@@H](C)CN([C@H](C)CO)C(=O)c2cc(NS(=O)(=O)c3ccc(Cl)cc3)ccc2O1 | ? | –
C[C@@H]1CCCCO[C@@H](CN(C)Cc2ccc3c(c2)OCO3)[C@H](C)CN([C@H](C)CO)C(=O)c2cc(NC(=O)Nc3cccc4ccccc34)ccc2O1 | -91 | ·
Cc1ccc(S(=O)(=O)N(C)C[C@@H]2OCCCC[C@@H](C)Oc3ccc(NC(=O)Nc4cccc5ccccc45)cc3C(=O)N([C@@H](C)CO)C[C@@H]2C)cc1 | -82 | –
COc1ccccc1-c1cnc2c(c1)C(=O)N([C@H](C)CO)C[C@H](C)[C@H](CN(C)C(=O)c1ccncc1)O2 | – | –
C[C@@H]1CN([C@H](C)CO)C(=O)Cc2cc(NC(=O)Nc3ccccc3)ccc2O[C@@H]1CN(C)C(=O)NC1CCCCC1 | – | –
C[C@@H]1CCCCO[C@@H](CN(C)C(=O)Nc2cccc3ccccc23)[C@H](C)CN([C@H](C)CO)C(=O)c2cc(NC(=O)c3ccccc3)ccc2O1 | – | –
COc1ccc2c3c([nH]c2c1)[C@H](CO)NCC31CN(C(=O)c2ccccc2)C1 | – | ·
C[C@@H]1CN([C@H](C)CO)C(=O)c2c(c3ccccc3n2C)-c2ccccc2CO[C@@H]1CN(C)S(=O)(=O)c1ccc([N+](=O)[O-])cc1 | – | –
COc1cccc(S(=O)(=O)N[C@@H]2CC[C@H](CCN)O[C@@H]2CO)c1 | – | ·
Cc1ccc(S(=O)(=O)N(C)C[C@H]2OCCCC[C@H](C)Oc3ccc(NC(=O)NC4CCCCC4)cc3C(=O)N([C@@H](C)CO)C[C@@H]2C)cc1 | ? | –
CO[C@H]1CN(C)C(=O)c2cc(NC(=O)c3nc4ccccc4s3)ccc2OC[C@@H](C)N(Cc2ccncc2)C[C@H]1C | · | –
C[C@@H]1CCCCO[C@@H](CN(C)C(=O)CCCN(C)C)[C@H](C)CN([C@H](C)CO)C(=O)c2cc(NC(=O)NC3CCCCC3)ccc2O1 | – | –
CNC[C@@H]1OCCCC[C@@H](C)Oc2ccc(N(C)C)cc2C(=O)N([C@@H](C)CO)C[C@H]1C | · | –
C[C@H](CO)N1C[C@H](C)[C@@H](CN(C)Cc2ccc(C(=O)Nc3ccccc3N)cc2)Oc2c(NC(=O)c3ccncc3)cccc2C1=O | – | –
C(=C\c1ccc(C2[C@@H]3CN(Cc4nccs4)C[C@H]2N3)cc1)/c1ccccc1 (stereo partly drawn) | -88.2! | –
C[C@@H]1CCCCO[C@@H](CN(C)Cc2ccc3c(c2)OCO3)[C@@H](C)CN([C@H](C)CO)C(=O)c2cc(NC(=O)Nc3cccc4ccccc34)ccc2O1 | – | ·
Cc1ccccc1S(=O)(=O)N1[C@H](CO)[C@@H](c2ccc(C#CC3CCCCC3)cc2)[C@@H]1C#N | -83.1 | –
CN(C)C(=O)[C@@H]1[C@@H](CO)[C@@H]2Cn3c(ccc(C4=CCCC4)c3=O)[C@H]1N2CC1CCOCC1 | · | –
SMILES | Pf Dd2 growth | C diff HTS
Cc1ccc(S(=O)(=O)Nc2ccc3c(c2)C(=O)N([C@@H](C)CO)C[C@H](C)[C@H](CN(C)C(=O)CCC(F)(F)F)OCCCC[C@H](C)O3)cc1 | – | ·
CCC(=O)N(C)C[C@@H]1Oc2cc(C#CCN(C)C)ccc2S(=O)(=O)N([C@@H](C)CO)C[C@H]1C | – | –
CN1C[C@@H](O)COC[C@@H]2O[C@H](CC(=O)NC3CCC3)CC[C@H]21 | – | –
C[C@@H]1CCCCO[C@@H](CN(C)S(=O)(=O)c2ccc(F)cc2)[C@H](C)CN([C@@H](C)CO)C(=O)c2cc(NS(=O)(=O)c3ccc(F)cc3)ccc2O1 | – | –
COc1ccc2c3c([nH]c2c1)[C@@H](CO)N(Cc1ccccc1)CC31CCN(CC2CC2)CC1 | – | –
C[C@@H]1CCCCO[C@H](CN(C)C(=O)Nc2cccc3ccccc23)[C@H](C)CN([C@@H](C)CO)C(=O)c2cc(NC(=O)Cc3ccccc3)ccc2O1 | – | –
CC(=O)N1[C@@H]2c3ccc(C4=CCCC4)c(=O)n3C[C@@H]2[C@@H](CO)[C@@H]1C(=O)N1CCCCC1 | – | –
COc1cccc(CN2CC3(CN(CC4CCOCC4)C3)c3c([nH]c4cc(OC)ccc34)[C@H]2CO)c1 | -83 | –
Cc1noc(C)c1NC(=O)N[C@H]1C=C[C@@H](CC(=O)NCc2ccc(Cl)c(Cl)c2)O[C@@H]1CO | – | –
COc1ccc(C#Cc2ccc3c(c2)O[C@H](CN(C)C(=O)Nc2cccc(OC)c2)[C@H](C)CN([C@@H](C)CO)S3(=O)=O)cc1 | -86 | ·
COc1ccc(S(=O)(=O)N(C)C[C@H]2OCCCC[C@H](C)Oc3ccc(NC(=O)CCCN(C)C)cc3C(=O)N([C@H](C)CO)C[C@@H]2C)cc1 | – | –
C[C@@H]1CN([C@@H](C)CO)C(=O)c2cc(NC(=O)Cc3ccccc3)ccc2O[C@@H](C)CCCCO[C@@H]1CN(C)C(=O)Nc1cccc2ccccc12 | -94 | –
COc1cc(CN2CC3(CCN(S(=O)(=O)c4cccs4)CC3)c3c(n(C)c4cc(OC)ccc34)[C@@H]2CO)cc(OC)c1 | – | –
Cc1ccc(S(=O)(=O)N(C)C[C@@H]2OCCCC[C@H](C)Oc3ccc(NC(=O)c4ccccc4)cc3C(=O)N([C@@H](C)CO)C[C@H]2C)cc1 | -84 | ·
Cc1noc(C)c1NC(=O)N(C)C[C@@H]1Oc2ccc(NC(=O)NC(C)C)cc2C(=O)N([C@H](C)CO)C[C@@H]1C | – | –
C[C@@H]1CN([C@H](C)CO)C(=O)c2cccc(NC(=O)Nc3ccc4c(c3)OCO4)c2O[C@H]1CN(C)Cc1ccc(C(=O)Nc2ccccc2N)cc1 | -86.4 | ·
C[C@H]1CN([C@@H](C)CO)C(=O)Cc2cc(NC(=O)CCC(F)(F)F)ccc2O[C@H]1CN(C)S(C)(=O)=O | -87 | –
CN(C)CC#Cc1ccc([C@H]2[C@@H](CO)N3C(=O)CN(C(=O)c4cccc(F)c4)C[C@@H]23)cc1 | – | –
C[C@H]1CN([C@@H](C)CO)C(=O)c2c(c3ccccc3n2C)-c2ccccc2CO[C@H]1CN(C)S(=O)(=O)c1ccc(Cl)cc1 | -86.1 | ·
C[C@@H]1CN([C@@H](C)CO)C(=O)c2cccc(NC(=O)CCCCCC(=O)Nc3ccccc3N)c2O[C@H]1CN(C)C | – | –
COc1ccc2c3c([nH]c2c1)[C@@H](CO)N(Cc1nccs1)CC31CCN(Cc2nccs2)CC1 | -90 | –
C[C@@H]1CN([C@H](C)CO)C(=O)c2cc(NC(=O)Nc3ccccc3)ccc2O[C@@H](C)CCCCO[C@@H]1CN(C)C(=O)NC1CCCCC1 | -85 | –
